The OligoGym collection

target: NKPD1; assay: pooled miR-30 sensor sort-seq; sequence = guide strand; settings: shRNA
Note: reference of the scale not given here.

Sequence | sensor-assay potency score (higher = more potent)
TTACGAACAGGTGCTTGCCCAC | -0.968
TAGATCTCCAGGAAGCACAGGA | 0.323
TACAACAGGTCGTCGCGGCTCT | -0.332
TTGAGCGCGCTGACGGCTCGGA | -0.211
AAAAGGAACTGCACGTTCCTGC | -0.361
TACTCGTAGAGGCAGTCGCGCT | -1.54
TCGCACATGAAACCCAGCTGGC | -0.962
TTGAGCAGGCTGCCGCTCGGGC | -0.937

target: NLGN1; assay: as above; settings: shRNA

Sequence | sensor-assay potency score (higher = more potent)
TATCTGAAACATTGCAACCAAC | -1.43
TGAGGTACCAACTCCAACCAGA | 0.0181
TTGTTGTTTGGGATCATCCTGC | 0.229
TAGCATTGGACTAATAGTCATT | -0.504
TTGGTATGAATGAATTTCGTGT | -0.285
TTGTTGTAGAGGTATACTGAGA | -1.34
TTGGTCAACAAGTTCTTTGTAA | 0.00294
TAAATTTCCAGTACCTTCCATA | -0.487
TTTATTTCACACAATGACCAGT | 0.0352
TAACATTATATCATAGTTGAGA | -0.468
TTGCTCGTTGAAAAAGTCCTTT | -0.525
